Experimental data as given in PubChem BioAssay AID1259318 (Sanford-Burnham Center for Chemical Genomics, 2017).
The whole screen tested about 370,000 compounds, of which about 3,000 (0.81%) were called active. This excerpt belongs to a sample that is enriched for actives. A number with no mark means an inactive call.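 The calls were made as follows: active = activity above about 14% (limit read from the data; passing the limit was not always enough); inactive = the rest.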

What follows are compounds tested against Nuclear receptor subfamily 1 group D member 1 (Homo sapiens) (UniProt P20393) (assay: modulators of Rev-erb alpha DNA binding, primary screen, biochemical, FITC-DNA, fluorescence polarization, uHTS (AID 1259318;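 also: 0% = DMSO wells with 35 nM protein and 100% = DMSO wells with 750 nM protein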)). Conditions: Rev-erbα–FITC-DNA binding, 90 min, at 10 µM, hits give high values.
Nuclear receptor subfamily 1 group D member 1 (Homo sapiens), sequence (P20393 whole entry, looked up): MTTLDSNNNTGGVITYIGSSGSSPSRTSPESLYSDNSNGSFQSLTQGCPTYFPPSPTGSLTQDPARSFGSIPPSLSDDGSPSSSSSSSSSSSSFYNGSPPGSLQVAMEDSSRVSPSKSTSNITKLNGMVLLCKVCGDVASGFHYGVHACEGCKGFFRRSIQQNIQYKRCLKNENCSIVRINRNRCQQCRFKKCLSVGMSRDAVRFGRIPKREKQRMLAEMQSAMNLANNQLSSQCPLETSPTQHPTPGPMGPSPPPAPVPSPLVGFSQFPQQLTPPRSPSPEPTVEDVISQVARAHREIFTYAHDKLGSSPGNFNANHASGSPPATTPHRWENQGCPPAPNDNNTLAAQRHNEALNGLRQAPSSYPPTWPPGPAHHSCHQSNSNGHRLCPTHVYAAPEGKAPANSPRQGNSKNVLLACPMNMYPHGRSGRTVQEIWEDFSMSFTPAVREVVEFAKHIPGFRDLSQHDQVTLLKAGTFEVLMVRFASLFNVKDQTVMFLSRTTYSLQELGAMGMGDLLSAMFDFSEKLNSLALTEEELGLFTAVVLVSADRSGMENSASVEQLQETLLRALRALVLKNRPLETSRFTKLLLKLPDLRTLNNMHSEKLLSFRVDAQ

| Structure (SMILES) | activity |
| --- | --- |
| CCc1ccc(S(=O)(=O)Nc2ccc(C)c(NS(C)(=O)=O)c2)cc1 | -7.94% |
| O=C(OCc1ccccc1)c1ccc(O)cc1 | -3.01% |
| O=C(O)CCCCC(=O)O | -0.86% |
| O=C(CSc1nc2[nH]c(=O)[nH]c(=O)c2s1)Nc1cccc(F)c1 | -1.8% |
| CCCc1cc(=S)n2c([nH]c3ccccc32)c1C#N | -0.23% |
| COC(=O)c1c(NC(C)=O)sc(C(=O)Nc2ccccc2OC)c1C | 32.9% (active) |
| CC(Oc1ccccc1)C(=O)N[C@@H]1C(=O)N2[C@@H]1SC(C)(C)[C@@H]2C(=O)O (stereo not given in full) | -0.45% |
| N#C/C(C(=O)N1CCOCC1)=C1/SC(Cc2ccc(F)cc2)C(=O)N1c1ccccc1 (stereo not given) | 5.35% |
| COc1ccc(-c2csc3ncnc(N4CCN(S(=O)(=O)c5ccccc5C#N)CC4)c23)cc1 | 28.3% (active) |
| COc1ccc(S(=O)(=O)N2CCCCC2)cc1NC(=O)COc1ccccc1 | 1.75% |
| Cc1c(-c2ccccc2)nc(N)c(C#N)c1-c1cccs1 | 29.3% (active) |
| O=C(N/N=C/c1ccc(OCC2COCCO2)cc1)c1ccc(Br)cc1 (stereo not given) | -0.42% |
| Cc1ccc(C(=O)Oc2coc(CSc3nnc(NC(=O)c4cccs4)s3)cc2=O)cc1C | 12.7% |
| CS(=O)(=O)N(Cc1ccccc1)c1ccc(C(=O)NN=C2CCCCCC2)cc1 | 1.02% |
| Cc1ccc(S(=O)(=O)N2[C@@H](Cc3ccccc3)CO[C@H]2CC(=O)OCc2ccccc2)cc1 | -1.88% |
| Fc1ccc(-c2ccc(-c3nn4c(-c5ccco5)nnc4s3)o2)cc1 | -8.14% |
| Cc1ccc2nc(C)c3c(c2c1)N(c1ccccc1)CC3 | 8.49% |
| CC(=O)c1c(C)n([O-])c2ccccc2[n+]1=O | 4.5% |
| Cc1ccc(NS(=O)(=O)c2ccc(-c3ccc(=O)[nH]n3)o2)c(C)c1 | 1.28% |
| CC(C)(C)c1ccc(C(=O)Nc2cc(Cl)c(Br)cc2C(=O)O)cc1 | -8.64% |
| Cc1cc(NC(=O)CSc2nc(=O)cc(N)n2-c2ccc(F)cc2)no1 | -4.08% |
| COc1ccc(-c2c(C)cc3oc(=O)cc(-c4ccccc4)c3c2C)cc1C=O | 18.5% (active) |
| CCCNC(=O)CCc1c(C)nc2c(c(C)nn2-c2ccccc2)c1C | -3.83% |

| Structure (SMILES) | activity |
| --- | --- |
| COC(=O)c1ccc(CN2CCCC(C(=O)Nc3cccc(-n4cnnn4)c3)C2)cc1 (stereo not given) | 1.49% |
| Cc1nc(N2CCC(C)CC2)c2c(C)c(C(=O)Nc3cc(F)ccc3C)sc2n1 | 15.7% |
| CCCN1C(=O)C(NC(C)=O)c2cc(OC)ccc21 (stereo not given) | 1.76% |
| Fc1c(F)c(C(F)(F)F)c(F)c(F)c1N1CCN(c2ccc3nnc(C(F)(F)F)n3n2)CC1 | 28.7% (active) |
| CCOc1cc(-c2cc(-c3ccc(OC)cc3)nc(N)c2C#N)ccc1O | 31.7% (active) |
| Cc1cc(Br)cn2c(Cc3ccccc3C(F)(F)F)c(-c3ccc(C#N)cc3)nc12 | 16.1% |
| Cc1cccc(C)c1NC(=O)CSc1nc2c([nH]1)c(=O)n(C)c(=O)n2C | 3.98% |
| COc1ccc(-c2noc(CCCC(=O)NC3CCCC3)n2)cc1OC | -0.42% |
| CCCCCCSc1ccc([C@@H]2[C@H]3C(=O)N(CC)C(=O)[C@H]3[C@]3(C(=O)OC)CCCCN23)cc1 | -1.1% |
| COc1ccc(-n2nc(C(=O)NCC(=O)Nc3cccc(C)n3)c3ccccc3c2=O)cc1 | 29.5% (active) |
| O=C1Cc2ccccc2Sc2ccc(Cl)cc21 | 15.6% (active) |
| CCc1c(C)nc2c(-c3ccccc3)c(C)nn2c1Nc1ccc(NC(C)=O)cc1 | -3.83% |
| Nc1nc(/C(=C/CC(=O)O)C(=O)N[C@@H]2C(=O)N3C(C(=O)O)=CCS[C@H]23)cs1 | -0.02% |
| Cc1cccc(OCCC(=O)Nc2cc(S(=O)(=O)N3CCCCC3)ccc2N2CCOCC2)c1 | -0.99% |
| CCCCN(C)Cc1c(C)[nH]c2ccc(Cl)cc2c1=O | 3.27% |
| COc1ccc(-c2nnc3n2CCCCC3)cc1 | -6.25% |
| CCc1ccc(C(=O)NNC(=O)C2CCN(c3ncnc4sc(C)c(C)c34)CC2)cc1 | -5.39% |
| COc1ccc(CCNC(=O)CSc2nc(C)nc3c2oc2ccccc23)cc1OC | -3.78% |
| CC(=O)c1cc(C#N)c(SCC(=O)Nc2nccs2)nc1C | 30.9% (active) |
| Cc1nonc1OCCn1nnnc1N | 0.14% |
| CC(=O)c1ccc(S(=O)(=O)N2CCN(c3nc4c(C)c(C)ccc4cc3C#N)CC2)cc1 | 223% (active) |
| Cc1cccc(Nc2nc3c(S(=O)(=O)c4ccccc4)nnn3c3ccccc23)c1C | 47.9% (active) |
| CCOc1ccc(NC(=O)CSc2ncnc3c2sc2ccccc23)cc1 | 298% (active) |

| Structure (SMILES) | activity |
| --- | --- |
| COc1cc(OC)cc(-c2nc(=S)n3ccsc3n2)c1 | 14.2% (active) |
| COc1ccc(CN2[C@@H](CC(=O)O)c3cc(F)ccc3S2(=O)=O)cc1 | 1.62% |
| CSc1ccccc1C(=O)OCC(=O)N1CCN(C(C)=O)CC1 | -6.48% |
| Cc1sc2ncnc(N3CCC(C(=O)Nc4ccc(F)cc4Cl)CC3)c2c1C | 8.75% |
| CCOC(=O)NC(=O)CSc1nnc(SCCC(=O)O)s1 | 0.79% |
| CCCn1c(SCC(=O)Nc2cccc(C(=O)OCC)c2)nnc1-c1ccoc1C | -3.66% |
| CCN1/C(=C\c2ccc3ccccc3[n+]2CC)Sc2cc(C)ccc21 | 73.3% (active) |
| CC(=O)c1c(C)[nH]c(C(=O)OCC(=O)NCCC(C)C)c1C | 4.11% |
| COc1ccc(OCC(=O)Nc2cc(C)c(Cl)cc2OC)c([N+](=O)[O-])c1 | 1.26% |
| Cc1nc(Nc2ccccc2C)c2cnn(C)c2n1 | 3.28% |
| N#Cc1ccc(C(=O)OCC(=O)NC(=O)NC2CCCCC2)cc1 | -4.11% |
| CCNC(=O)C1(C)CCCN(C(=O)c2c(C)noc2C)C1 (stereo not given) | -9.88% |
| CS(=O)(=O)Nc1cccc(C2=NN(C(=O)c3cccc(F)c3)C(c3cccs3)C2)c1 (stereo not given) | 1.7% |
| COc1cccc(-n2c(SCC(=O)c3c[nH]c4ccccc34)nc3ccccc3c2=O)c1 | 69.3% (active) |
| COc1ccc(C(=O)OCc2cc(=O)n3ccsc3n2)cc1F | 3.21% |
| COc1ccc(-n2c(SCC(=O)Nc3ccc(C)c(Cl)c3)nc3ccccc3c2=O)cc1 | -4.51% |
| CC(NC(=S)Nc1ccccc1)C(c1cccs1)N1CCOCC1 (stereo not given) | 4.26% |
| Cc1sc2nc(-c3ccccc3F)oc(=O)c2c1C | 1.33% |
| Cc1ccc(CS(=O)(=O)CCC(=O)NCc2ccc(F)cc2)cc1 | -2.15% |
| CC(=O)Nc1sc2c(c1C(c1cccc(F)c1)N1CCN(CCO)CC1)CCCC2 (stereo not given) | -4.11% |
| CCn1c(=O)c2ccccc2n(CC(=O)N2CCCc3ccccc32)c1=O | -3.6% |
| CCC(C)NC(=O)C1c2ccccc2C(=O)N1Cc1ccccc1 (stereo not given) | -2.38% |
| Cc1cc(NC(=O)Cn2nc(C(F)(F)F)c3c2CCCC3)no1 | -1.28% |

| Structure (SMILES) | activity |
| --- | --- |
| CCOC(=O)CNC(=O)CSc1ccc2nnc(-c3cccnc3)n2n1 | 3.05% |
| O=[N+]([O-])c1ccc(NCCCO)c(C(F)(F)F)c1 | -1.69% |
| CC1(C)OC[C@@H](COC(=O)CCc2ccc(OC[C@@H](O)CNCCNC(=O)N3CCOCC3)cc2)O1 | 0.02% |
| C/C(Cc1ccccc1)=N\NC(=O)CNC(=O)c1cccc(Br)c1 | -0.21% |
| COC(=O)c1sc(NC(=O)c2ccc(OC)cc2OC)nc1C | 28.7% (active) |
| COc1cc(OC)cc(-c2c(C#Cc3ccsc3)c3cc(-c4ccc(OC)cc4F)ccc3n2C)c1 | -0.12% |
| Cc1[nH]c2ccccc2c1SCC(=O)Nc1nccs1 | 4.6% |
| Cc1ccn2c(=O)nc(SCC(=O)NCc3ccc4c(c3)OCO4)nc2c1 | -6.16% |
| CCCCC(=O)N[C@@H]1CC[C@@]23CCCN2C(=O)CCC[C@H]3[C@H]1C | 1.41% |
| C=CCN(Cc1ccc2c(c1)OCO2)C(C#CC1CC1)C(C)(C)C (stereo not given) | 0.61% |
| Cc1sc2ncn(CC(=O)NCCCC(=O)N3CCN(c4ccccc4F)CC3)c(=O)c2c1C | -0.15% |
| CCOC(=O)C1=C(c2ccccc2)O/C(=C(/C(=O)OC)C(F)(F)F)S1 | 23.2% (active) |
| COc1ccc(C(=O)COC(=O)C(O)c2ccccc2)c(OC)c1 (stereo not given) | 7.39% |
| Cn1sc(=O)c2cc(S(=O)(=O)NC3CC3)ccc21 | -1.88% |
| O=C(NC1CCC1)c1ccc(C#Cc2cccc(F)c2)c[n+]1[O-] | 1.34% |
| Cc1nnc(OCC(=O)NCCC2=CCCCC2)c2ccccc12 | -2.75% |
| O=C1NC(c2ccccc2)=NC1(Nc1ccccn1)C(F)(F)F (stereo not given) | -2.21% |
| CC(=O)C1(C)N(O)C(C)(C)C(c2cccs2)=[N+]1[O-] (stereo not given) | -3.38% |
| O=C1CN(C(=O)COc2c(Cl)cccc2Cl)c2ccccc2N1 | -1.39% |
| CCn1c(SCC(=O)Nc2cccc(F)c2)nnc1-c1cc2cc(Br)ccc2o1 | 56.3% (active) |
| COC(=O)CN1C(=O)C(C)(C)Oc2ccc(C(=O)Nc3cccc(OC)c3)cc21 | 6.32% |
